KCNQ2 block: blocks the rat KCNQ2 potassium channel; B-score at 10 µM; AID 2156; O88943; CHO-K1 KCNQ2, FluxOR thallium flux, 20 min; stronger effect = lower value; 310,000 tested, 1.1% active;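 active = fluorescence ratio B-score at most minus 3 library SDs, with starting brightness B-score within 2 library SDs, cut at about -5.5 in these data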
KCNQ2 enhance: potentiators of rat KCNQ2 potassium channel | O88943 | CHO-K1 KCNQ2, FluxOR thallium flux fluorescence; stronger effect = higher value | B-score at 10 µM | 310,000 tested, 0.54% active;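 active = fluorescence ratio B-score at least 3 SD of library B-scores, with initial fluorescence B-score within 3 of them, cut at about 5.3 in these data; same plate scores as AID 2156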;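 also: B-score of peak minus minimum over baseline fluorescence ratio after K+ and Tl+ stimulus; positive B-score means potentiation of KCNQ2 with more thallium influx and brighter signal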
KCNQ2 block conf: confirmation of rat KCNQ2 potassium channel inhibitors | shares compounds with KCNQ2 block | KCNQ2-expressing cells, thallium flux, inhibition; stronger effect = lower value | activity change, negative = inhibition, % at 10 µM | 1,000 tested, 57% active | AID 493025
KCNQ1 spec: KCNQ2 inhibitor that also affects human KCNQ1 channel; shares compounds with KCNQ2 block; 1,000 tested, 15% active; activity change, negative = inhibition, % at 10 µM; KCNQ1-expressing cells, FluxOR thallium flux fluorescence; stronger effect = lower value; AID 493026;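 active = activity change at least 3 SD of negative controls below their mean in both duplicate wells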;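 also: CHO cells stably transfected with KCNQ1 and depolarized by potassium stimulus; peak minus minimum fluorescence over baseline after thallium addition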
Target sequence (P51787 whole entry, looked up): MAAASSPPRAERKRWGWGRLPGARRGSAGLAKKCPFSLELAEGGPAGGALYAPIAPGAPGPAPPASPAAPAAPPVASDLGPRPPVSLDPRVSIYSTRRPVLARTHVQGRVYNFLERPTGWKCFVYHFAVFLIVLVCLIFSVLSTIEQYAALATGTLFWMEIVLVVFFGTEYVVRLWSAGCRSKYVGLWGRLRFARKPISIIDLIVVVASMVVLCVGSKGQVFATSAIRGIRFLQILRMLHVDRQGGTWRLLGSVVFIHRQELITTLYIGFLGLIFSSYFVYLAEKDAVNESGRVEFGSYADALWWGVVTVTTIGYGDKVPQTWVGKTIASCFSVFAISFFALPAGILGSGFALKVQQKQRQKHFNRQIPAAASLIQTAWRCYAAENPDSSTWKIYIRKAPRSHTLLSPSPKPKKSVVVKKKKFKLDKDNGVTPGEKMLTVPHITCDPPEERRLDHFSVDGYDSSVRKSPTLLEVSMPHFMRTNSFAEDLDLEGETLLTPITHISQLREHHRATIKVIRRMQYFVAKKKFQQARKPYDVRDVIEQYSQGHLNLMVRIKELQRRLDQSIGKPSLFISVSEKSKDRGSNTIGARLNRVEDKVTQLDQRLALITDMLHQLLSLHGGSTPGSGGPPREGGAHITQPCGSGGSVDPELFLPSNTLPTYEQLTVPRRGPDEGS
CHO parental ctr: activity in parental CHO cells lacking KCNQ2. 1,000 tested, 14% active. activity change, % at 10 µM. AID 493029. thallium flux counter-screen; stronger effect = lower value. shares compounds with KCNQ2 block
KCNQ2 patch conf: confirmation of rat KCNQ2 potassium channel inhibitors | calls only at 10 µM | KCNQ2-expressing cells, automated patch clamp current | AID 588531 | shares compounds with KCNQ2 block | 550 tested, 49% active
Of the large screens only hits and unclear results are named; the others gave an inactive call (follow-up assays come after a bar, where shown). Compounds with a hit are over-represented: about 1.6% of the library has one in this group of screens. Unless noted, no rule for the calls is given here.

COc1ccc(Cl)cc1C(=O)Nc1ccccc1N1CCCCC1	KCNQ2 block -7.53 | KCNQ2 block conf -31.5% | KCNQ1 spec inactive | CHO parental ctr inactive | KCNQ2 patch conf inactive
CCc1c(C)nc(SCC(=O)NNC(=O)c2ccco2)[nH]c1=O	none (no result: KCNQ2 enhance)
CCn1c(NC(C)=O)c(-c2ccccc2Cl)c(=O)c2ccccc21	none (no result: KCNQ2 enhance)
CC(C)(C)n1nnnc1C(c1ccc(C(F)(F)F)cc1)N(Cc1ccccc1)Cc1ccco1 (centres undefined)	KCNQ2 block -10.9 | KCNQ2 block conf -57.0% | KCNQ1 spec -57.5% | CHO parental ctr -54.0%
Cc1ccccc1C(=O)Nc1sc(C)c(C)c1C(=O)c1ccccc1	KCNQ2 block -9.6 | KCNQ2 block conf -33% | KCNQ1 spec -32% | CHO parental ctr -27% | KCNQ2 patch conf inactive
COc1cccc(-c2nc(CS(=O)(=O)CC(=O)NC3CCCc4ccccc43)c(C)o2)c1 (centres undefined)	KCNQ2 block -10 | KCNQ2 block conf -32.0% | KCNQ1 spec inactive | CHO parental ctr inactive | KCNQ2 patch conf active
Cc1ccc(NC(=O)/C(=C/c2cccc([N+](=O)[O-])c2)NC(=O)C2CCCCC2)cc1	none
CC(=O)NCCc1nc2cc(NC(=O)c3ccc([N+](=O)[O-])cc3)ccc2n1C	none
CC(C)(C)C1=NN(C(=O)c2ccccc2)C(O)(C(C)(C)C)C1 (centres undefined)	none (no result: KCNQ2 enhance)
N#CC(C#N)=C1C=CC=CN1/C(=C\c1ccccc1)C(=O)c1cccs1	KCNQ2 block -10.1 | KCNQ2 block conf inactive | KCNQ1 spec inactive | CHO parental ctr inactive
CCOC(=O)C1=C(COC(=O)CCNS(=O)(=O)c2ccc(NC(C)=O)cc2)NC(=O)NC1C (centres undefined)	none (no result: KCNQ2 enhance)
COc1cc(C)c(CN2CCC(n3nccc3NC(=O)C3CCOC3)CC2)cc1C (centres undefined)	none (no result: KCNQ2 enhance)
CCOc1ccc2oc(C(=O)N3CCN(c4ccccc4OCC)CC3)c(C)c2c1	KCNQ2 block -9.8 | KCNQ2 block conf inactive | KCNQ1 spec inactive | CHO parental ctr inactive
O=C(CN(Cc1ccc(Cl)cc1)C(=O)CNS(=O)(=O)c1ccccc1)NCC1CCCO1 (centres undefined)	none
O=C(Cc1ccccc1)Nc1ccc(N2CCCC2)cc1	none
C=CCn1c(SCC(N)=O)nc2sc3c(c2c1=O)CCC3	KCNQ2 block -9.3 | KCNQ2 block conf inactive | KCNQ1 spec inactive | CHO parental ctr inactive
Cc1ccc(C(C)C)c(OCCNC(=S)Nc2cccc3ccccc23)c1	KCNQ2 block -6.7 | KCNQ2 block conf inactive | KCNQ1 spec inactive | CHO parental ctr inactive
Fc1ccccc1-c1nc(-c2ccc(Cl)cc2)no1	none (no result: KCNQ2 enhance)
COC(=O)c1c(NC(=O)CN2CCCc3ccccc32)sc(C)c1C	KCNQ2 block -7.66 | KCNQ2 block conf -37.5% | KCNQ1 spec -33.0% | CHO parental ctr -33.0% | KCNQ2 patch conf inactive
COc1ccc(NC(=O)CSc2nnc(CC(=O)Nc3ccc(F)cc3)n2C)cc1	none
Cc1ccc(NC(=O)C2CCN(S(=O)(=O)c3ccc4c(c3)OCCO4)CC2)c(O)c1	none
CC1CCCCN1C(=O)CN1CCC(c2nc3ccc(Cl)cc3[nH]2)CC1 (centres undefined)	none (no result: KCNQ2 enhance)
CC(Oc1ccc2c3c(c(=O)oc2c1)CCCC3)C(=O)NCc1ccncc1 (centres undefined)	none
Oc1oc(-c2ccccc2)nc1C=Nc1cccc2ccccc12	KCNQ2 block -8.69 | KCNQ2 block conf inactive | KCNQ1 spec inactive | CHO parental ctr inactive
COc1ccc(CNCCCC(=O)Nc2c(Cl)ccc(C)c2Cl)cc1OC	none (no result: KCNQ2 enhance)
CNC(=O)/C(C#N)=C/c1c(N2CCCCCC2)nc2c(C)cccn2c1=O	none
CCOC(=O)c1ccc(NC(=O)COc2ccc(S(=O)(=O)NC(C)CC)cc2)cc1 (centres undefined)	none
Nc1nc(SCC(=O)Nc2ccc(Oc3ccccc3)cc2)n[nH]1	none
CCC(C)(C)n1nnnc1C(c1ccc(C)cc1)N1CCSCC1 (centres undefined)	none (no result: KCNQ2 enhance)
Cn1c(SCC(=O)c2ccccc2)nnc1-c1ccc(O)cc1	none
Cc1nn(-c2ccccc2)c(/N=C/c2ccccc2O)c1-c1ccccc1	KCNQ2 block -10.8 | KCNQ2 block conf -43.0% | KCNQ1 spec -50.5% | CHO parental ctr -43.0% | KCNQ2 patch conf inactive
O=C1NC(c2ccccc2O)Nc2ccccc21 (centres undefined)	none (no result: KCNQ2 enhance)
COc1ccc(/C=C2\CCC/C(=C\C=N\N(C)C)C2=O)cc1	none (no result: KCNQ2 enhance)
CCOc1cc(CNCCc2ccc(S(N)(=O)=O)cc2)ccc1OCc1ccccc1	none (no result: KCNQ2 enhance)
Brc1cccc(-c2cnco2)c1	none
CCN1C(=O)/C(=C/c2cccs2)SC1=Nc1ccc(OC)cc1	none
COc1ccc(CNC(=O)C(C)n2ccc3cc(S(=O)(=O)N4CCCCCC4)ccc32)cc1 (centres undefined)	none (no result: KCNQ2 enhance)
Clc1cccc(Cl)c1COn1nnc2ccccc21	none (no result: KCNQ2 enhance)
COc1cc(C(=O)NCC(c2cccs2)N2CCc3ccccc32)cc(OC)c1OC (centres undefined)	KCNQ2 block -8.68 | KCNQ2 block conf inactive | KCNQ1 spec inactive | CHO parental ctr inactive
CCOC(=O)c1c(-c2ccccc2)csc1NC(=O)C(C)NCc1ccco1 (centres undefined)	KCNQ2 block -7.2 | KCNQ2 block conf -31.0% | KCNQ1 spec inactive | CHO parental ctr inactive | KCNQ2 patch conf inactive
CCCc1cc(C(=O)N2CCCN(C)CC2)cs1	none
Cc1c(NC(=O)CCc2ccccc2)cccc1[N+](=O)[O-]	none
O=C(O)c1cc(-c2ccc3c(c2)OCO3)nc2ccccc12	none
O=C(Cn1c(=O)n(Cc2ccc3c(c2)OCO3)c(=O)c2ccccc21)N1CCCc2ccccc21	none (no result: KCNQ2 enhance)
COC(=O)c1cn(C(=O)c2ccccc2)c2ccccc12	none (no result: KCNQ2 enhance)
COc1ccc(NC(=O)c2csc(Cc3ccc(Cl)cc3)n2)cc1	none (no result: KCNQ2 enhance)
O=S(=O)(c1ccc(Br)s1)N1CCC(Cc2ccccc2)CC1	KCNQ2 block -9.3 | KCNQ2 block conf inactive | KCNQ1 spec inactive | CHO parental ctr inactive
c1ccc(-c2noc(-c3ccccc3-c3ccccc3)n2)cc1	KCNQ2 block -8.6 | KCNQ2 block conf -24% | KCNQ1 spec inactive | CHO parental ctr inactive | KCNQ2 patch conf inactive
COc1ccc(N(CC(=O)Nc2cc(OC)c(OC)cc2C(=O)O)S(=O)(=O)c2c(C)noc2C)cc1	none
Clc1ccc2nc(COc3ccccc3)[nH]c2c1	none (no result: KCNQ2 enhance)
CCCC[C@@H]1C[C@H]1[C@@H](NC(=O)c1cccs1)c1ccc(C(F)(F)F)cc1	KCNQ2 block -8.7 | KCNQ2 block conf -18% | KCNQ1 spec inactive | CHO parental ctr inactive | KCNQ2 patch conf inactive
CN1CCN(S(=O)(=O)c2ccc(Br)s2)CC1	none
COc1ccc(NC(=S)N(Cc2ccccn2)Cc2ccccc2Cl)cc1	KCNQ2 block -7.86 | KCNQ2 block conf inactive | KCNQ1 spec inactive | CHO parental ctr inactive

Bioassay records (PubChem)
